Reference: PubChem BioAssay (NCI)
Compounds without any hit were thinned out: in the full panel of roughly 83,000, 20% have a hit.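 In brief: 96-well plates, 48 h treatment, single concentration, percent growth endpoint.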 Unmarked numbers belong to inactive results. Activity calls are given as the source filed them. How the source made its calls: active means growth percent below 10; inactive means the rest.

Columns and labels:
Test in all cases: NCI-60 one-dose screen, 48 h (100 = growth as untreated, 0 = no growth, -100 = all killed)
Settings in all cases: 10 µM unless noted
HCT-15 colon = test system: HCT-15 colon
HT29 colon = test system: HT29 colon
SNB-75 CNS = test system: SNB-75 CNS
SNB-19 CNS = test system: SNB-19 CNS
U251 CNS = test system: U251 CNS
PC-3 prostate = test system: PC-3 prostate
SK-MEL-5 melanoma = test system: SK-MEL-5 melanoma
UACC-62 melanoma = test system: UACC-62 melanoma
LOX IMVI melanoma = test system: LOX IMVI melanoma
SK-MEL-28 melanoma = test system: SK-MEL-28 melanoma

| SMILES | growth (HCT-15 colon) | growth (HT29 colon) | growth (SNB-75 CNS) | growth (SNB-19 CNS) | growth (U251 CNS) | growth (PC-3 prostate) | growth (SK-MEL-5 melanoma) | growth (UACC-62 melanoma) | growth (LOX IMVI melanoma) | growth (SK-MEL-28 melanoma) |
| --- | --- | --- | --- | --- | --- | --- | --- | --- | --- | --- |
| CCCC[n+]1ccc(SCC(=O)n2ccc3ccccc32)c2ccccc21 | 103% | 96.9% | 92.7% | 97.4% | 89.3% | 90.9% | 85.8% | 77.7% | 101% | 109% |
| COc1cc2oc(-c3cccc(NC(=O)c4cccc([N+](=O)[O-])c4)c3)cc(=O)c2c(OC)c1OC | 56% | 66.4% | -13.5% (active) | 53.6% | 41.9% | 50.2% | 55% | 51% | 33.4% | 88.1% |
| COc1ccc2c(c1)c(-c1nnc(N)nc1-c1c[nH]c3ccc(F)cc13)cn2C | 27.7% | 11.1% | 24.3% | 45.2% | 34.5% | 51.2% | 35.4% | 35.9% | 42.7% | 67.5% |
| CN1CCN(c2ccc(Nc3nc(NCCNC(=O)c4ccc(F)cc4)c4sccc4n3)cc2)CC1 | 28.2% | 32% | 91.5% | 91.8% | 37% | 72.2% | 25.2% | 33.8% | 8.7% (active) | -8.89% (active) |
| O=C(N/N=C\c1ccc([N+](=O)[O-])cc1)c1ccc2nc(-c3ccc(Br)cc3)[nH]c2c1 | 14.8% | -0.826% (active) | 56.4% | 41.6% | 4.44% (active) | 25% | 2.52% (active) | 31.4% | -52.9% (active) | 36.8% |
| CC(C)NC(=O)c1cc(-c2ccc(NC(=O)Nc3ccc(F)c(C(F)(F)F)c3)cc2)nc2cccnc12 | 89.7% | 91% | 80% | 93.6% | 87.8% | 84.2% | 93.2% | 97% | 88.8% | 100% |
| CN1CCN(CC#CCn2c3c(c4ccccc42)C[C@]2(C)[C@H]4CC=C5[C@@H]6CC(C)(C)CC[C@]6(C(=O)N6CCOCC6)CC[C@@]5(C)[C@]4(C)CC[C@H]2C3(C)C)CC1 | 28.4% | 12.3% | 88.9% | 83% | 43.4% | 56.7% | 95.7% | 103% | -46.1% (active) | 92.1% |
| CC(=O)c1cc(C(=O)N2c3ccccc3Sc3ccccc32)n2c1ccc1ccccc12 | 41.6% | 30% | 38.7% | 57.8% | 48.6% | 46.1% | 44.1% | 33.9% | 58.9% | 61.1% |
| O=C(/C=C/c1cccc(C(F)(F)F)c1)Nc1cccc(C(F)(F)F)c1 | 14.9% | 51.5% | 97.5% | 81.9% | 26.9% | 18.9% | 89.1% | 84.5% | 28.4% | 65.4% |
| Oc1[nH]c2ccc(Cl)cc2c1N=Nc1nc(N=Nc2c(O)[nH]c3ccc(Cl)cc23)nc(N2CCOCC2)n1 | 91.6% | 91.1% | -0.671% (active) | -9.43% (active) | 3.81% (active) | 56.1% | 46.1% | 51.6% | 23.2% | 55% |
| CN(C)c1ccc(/C=N/Nc2nc(N/N=C/c3ccc(N(C)C)cc3)nc(N3CCCCC3)n2)cc1 | 0.121% (active) | -4.67% (active) | 101% | 86% | 50% | 84.8% | 86.7% | 101% | -73.3% (active) | 41.7% |
| COc1ccc2[nH]cc(-c3nc(N)nnc3-c3cn(C)c4ccc(Br)cc34)c2c1 | 22% | 2.43% (active) | -4.14% (active) | 30.5% | 20.2% | 24.5% | 15% | 15.9% | 35.4% | 51.3% |
| CC(C)(C)c1cc(NC(=O)Nc2ccc(-c3cn4c5c(sc4n3)CCc3c[nH]cc3-5)cc2)no1 | 5% (active) | -66% (active) | -12.9% (active) | 21.7% | -14.6% (active) | 21.9% | 19.1% | 49.9% | -22.5% (active) | 23.1% |
| O=C(Nc1cc(C(F)(F)F)cc(C(F)(F)F)c1)Nc1ccc2oc(=O)ccc2c1 | 10.5% | 10.5% | 15.1% | 13.6% | 14.6% | 3.96% (active) | -90.6% (active) | 14% | -43.1% (active) | 34.8% |
| O=C(CSc1nc2ccccc2c(=O)n1-c1ccc(Cl)cc1)N/N=C/c1ccc(Oc2ccc(Cl)cc2)cc1 | 10.4% | 1.76% (active) | 57.9% | 28.5% | -20.5% (active) | 0.803% (active) | 10.9% | 0.427% (active) | -56.3% (active) | 3.17% (active) |
| CCOP(=O)(OCC)OC[C@]12CCC(C)(C)C[C@H]1C1=CC[C@@H]3[C@@]4(C)CC[C@H](OP(=O)(OCC)OCC)C(C)(C)[C@@H]4CC[C@@]3(C)[C@]1(C)CC2 | 34.6% | 41.4% | 58.9% | 71.2% | 49.1% | 19.3% | 31.3% | 53.9% | 37.2% | 78.9% |
| Cn1cc(-c2nc(N)nnc2-c2c[nH]c3ccc(Br)cc23)c2cc(F)ccc21 | 77.2% | 104% | 79.9% | 88% | 97.8% | 87.2% | 91.5% | 91.7% | 92.3% | 101% |
| O=S(=O)(NCCCNc1nccc(-c2[nH]c(-c3ccccc3)nc2-c2ccc(F)c(O)c2)n1)c1ccccc1 | 101% | 98.1% | 79.5% | 110% | 114% | 88.2% | 59.9% | 19.6% | 83.7% | 33.8% |
| COc1ccc(/C(=N\NC(N)=S)c2ccc(Cl)cc2)cc1OC | 16% | -1.79% (active) | -8.75% (active) | 24.1% | 22.4% | 36.4% | 21.9% | 18.9% | 40.5% | 47.6% |
| CC1(C)CC[C@]2(C(=O)O)CC[C@]3(C)C(=CC[C@@H]4[C@@]5(C)CC[C@H](NOCCCN)C(C)(C)[C@@H]5CC[C@]43C)[C@@H]2C1 | 64.8% | 74% | 97% | 93.2% | 69% | 65.3% | 61.2% | 71.4% | 32.4% | 87.4% |
| NC1CC2(CCN(c3cnc(C(=O)Nc4cc(F)cc5cccnc45)cn3)CC2)C1 | 3.7% (active) | 5.06% (active) | 74.2% | 83.1% | 57.1% | 76.6% | 95.3% | 95.4% | -17% (active) | 93.3% |
| CNC(=O)c1cc(-n2ccc3cc(NC(=O)Nc4ccc(N5CCN(C)CC5)c(C(F)(F)F)c4)ccc32)ccn1 | 23.8% | 0.845% (active) | 56.3% | 83.1% | 46.6% | 60.8% | 79% | 98.7% | -72.8% (active) | -85.6% (active) |
| C[C@]12CC[C@H]3[C@@H](CC=C4C[C@@H](O)CC[C@@]43C)[C@@H]1CC[C@@H]2[C@](C)(O)CCc1cccnc1 | 70.2% | 69.1% | 62% | 71.4% | 74.1% | 70.1% | 7.89% (active) | 62.6% | 75.9% | 74.4% |
| CCS(=O)(=O)Nc1ccc(C(=O)CC2(O)C(=O)Nc3ccccc32)cc1 (stereo not given) | 100% | 113% | 69.2% | 101% | 105% | 92.4% | 99.8% | 96.9% | 94.6% | 109% |
| CC1(C)C=Cc2cc(/C(N)=N/C(N)=N/c3nc4ccccc4s3)ccc2O1 | 57.7% | 95.1% | 101% | 96.6% | 89.8% | 34.7% | 87.9% | 96.7% | -56.3% (active) | 108% |
| CC(C)=CCC[C@](C)(O)[C@H]1CC[C@]2(C)[C@@H]1CC[C@@H]1[C@@]3(C)CC[C@H](N)C(C)(C)[C@@H]3CC[C@]12C | 20.3% | 59.6% | 87.2% | 81.2% | 48.2% | 68.3% | 84.2% | 91% | -82.5% (active) | 108% |
